# Beta cell apopt: beta cell apoptosis inhibition; INS-1E cytokine-induced death, ATP luminescence, 48 h; percent of positive-control rescue, neutral wells zero; protection from apoptosis, % (test concentration not listed); 0.8% of 300,000 active; AID 435005;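 active = Every replicate reaches about 75%, or at least half do and their mean reaches it too, limit read from the data; inconclusive = At least half of replicates reach the limit but their mean does not; inactive = Under half of replicates reach the limit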;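 note: 0% = cytokine-treated negative control wells and 100% = positive control rescue; higher means more ATP so stronger rescue from cytokine killing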
# MPTP inh: inhibitors of mitochondrial permeability transition pore. inhibition, % at 10 µM. 1.4% of 360,000 active. isolated mouse mitochondria, Ca2+ swelling absorbance, 30 min;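 active = inhibition of 50% or more, scaled per plate between neutral and stimulator controls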;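 note: 0% = DMSO wells given calcium and 100% = 1 mM EGTA wells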
# CSC inhib: blocks cancer stem cells. 1.1% of 300,000 active. AID 2717. cancer stem cell-like cells viability, luminescence. inhibition, % at 7.5 µM; in the data active = inhibition above about 75%; inconclusive = no clear call, values can overlap the other calls; tested in HMLE shEcad cells
# Mdm2-MdmX inh: human Mdm2/MdmX binding inhibition. SaOS-2 split-luciferase Mdm2/MdmX complementation, luminescence. inhibition, % at 8 µM. 3% of 330,000 active. AID 485346;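 active = inhibition of at least 50% at 8 µM in the primary screen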
# Calb FLC: affects C. albicans growth with fluconazole; C. albicans CaCi-2 (fluconazole-resistant clinical isolate) + fluconazole, Alamar Blue growth, 48 h; growth inhibition, % (test concentration not listed); 0.57% of 300,000 active; AID 1979;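 active = growth inhibition above about 58% in most replicates, limit read from the data, passing the limit was not always enough; inconclusive = exactly half the replicates above a set limit; inactive = most replicates below a set limit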;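 note: all wells also contain fluconazole at 8 µg/ml as a sub-toxic cotreatment; 0% = median of DMSO wells and 100% = median of geldanamycin control wells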
# Mdm2-MdmX conf: confirmation of human Mdm2/MdmX interaction inhibitors; inhibition, % at 8 µM; 55% of 10,000 active; AID 489028; Mdm2-MdmX binding, luminescent assay; shares compounds with Mdm2-MdmX inh; in the data active = inhibition above about 40%
# Full FLuc ctr: inhibits full-length luciferase, flagging false Mdm2/MdmX hits. 77% of 6,200 active. AID 504607. inhibition, % at 8 µM. shares compounds with Mdm2-MdmX inh. SaOS-2 full-length luciferase counterscreen, luminescence;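 active = mean inhibition at 8 µM reaching about 37%, which flags the compound as non-specific, limit read from the data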;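 note: p53-null SaOS-2 cells with luciferase driven by a doxycycline-inducible promoter; compound on cells about two nights before reading with doxycycline added after day one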
# * hit, by the source's call; ? = inconclusive; nt = no result shown. Sampled rows, rich in hits. Any-hit rate of the full collection: about 4.8%.
SMILES,Beta cell apopt,MPTP inh,CSC inhib,Mdm2-MdmX inh,Calb FLC,Mdm2-MdmX conf,Full FLuc ctr
COc1ccccc1NC(=O)c1ccccc1C(=O)Nc1ccccc1OC,-4,0,4,17,-4,nt,nt
COc1ccc(NC(=O)Cn2ccc(C(F)(F)F)n2)cc1S(=O)(=O)N1CCOCC1,-1,0,-4,-11,nt,nt,nt
CCOc1ccc(NC(=S)N=Nc2c(O)[nH]c3ccccc23)cc1,20,2,-18,64*,-12,28,nt
Nc1sc(Cc2ccccc2)cc1C(=O)NC1CCCCC1,nt,-3,nt,nt,nt,nt,nt
Cc1cc2ccccn2c1C(=O)c1ccc(NN)c([N+](=O)[O-])c1,-5,1,-8,62*,-4,28,nt
CCOCCCN(Cc1ccco1)C(=O)c1cc2c(=O)[nH]c3ccc(C)cc3c2s1,3,0,nt,56*,-2,34,nt
CC1(C)CC(NS(=O)(=O)c2ccc3ccccc3c2)CC(C)(C)N1,1,-1,-5,-3,-6,nt,nt
Cc1cnc(NS(=O)(=O)c2ccc(N)cc2)nc1-c1ccccc1O,nt,0,nt,nt,nt,nt,nt
CCCNC(=O)C1(C)CCN(C(=O)c2ccccc2OC)C1 (stereo not drawn),nt,0,nt,nt,nt,nt,nt
O=C1c2ccccc2C(=O)C2OC12 (stereo not drawn),-49,nt,49,72*,3,31,44*
CC(=O)Nc1sc2c(c1-c1nc3ccccc3s1)CN(C(C)C)CC2,97*,0,nt,99*,nt,93*,57*
CC(C)C(CCNC1CCN(C)CC1)c1ccc(Cl)cc1 (stereo not drawn),nt,4,nt,77*,-25,56*,54*
COc1ccc(C(CNC(=O)c2cc3ccccc3cc2O)N2CCOCC2)cc1 (stereo not drawn),6,-1,3,18,-5,nt,nt
COc1cc(/C=C/C(=O)Nc2ccc3nc4n(c(=O)c3c2)CCCC4)cc(OC)c1OC,8,0,18,43,?,nt,nt
COc1ccc([C@@H]2[C@@H]3C(=O)N(C(C)(C)C)C(=O)[C@@H]3[C@]3(Cc4ccccc4)C(=O)N(c4ccc(C(F)(F)F)cc4)C(=O)N23)cc1,2,0,5,85*,4,90*,28
CC(C)(C)n1nc(-c2ccc(Cl)cc2)c2c(N)ncnc21,-24,-2,-3,81*,-6,63*,38*
CCN(CC)CCN(C(=O)c1ccc(Br)s1)c1nc2cc3c(cc2s1)OCCO3,4,2,1,2,18,nt,nt
CCC(C)NC(=O)CCc1c(C)nc2c(c(C)nn2-c2ccccc2)c1C (stereo not drawn),7,0,-4,9,2,nt,nt
CCOC(=O)C1=C[C@@H](c2ccccc2)N(S(=O)(=O)c2ccc(C)cc2)[C@H]1c1cccc(Cl)c1,nt,2,nt,nt,nt,nt,nt
Nc1ncnc2c1C(c1ccccc1)c1c(ccc3ccccc13)O2 (stereo not drawn),0,1,nt,88*,nt,53*,63*
CN(C)CCCNc1ncnc2scc(-c3ccccc3)c12,-17,10,-10,31,-12,nt,nt
COc1ccc(C(CCN2CCCC(C)C2)c2c(OC)cc(OC)c3c(-c4ccccc4)cc(=O)oc23)cc1 (stereo not drawn),51,4,27,100*,-14,17,nt
Cc1cc(C)cc(NC(=S)N2CCN(c3ncc(C(F)(F)F)cc3Cl)CC2)c1,-3,29,4,8,6,nt,nt
CCC(=O)N1CCC1(C)C(=O)Nc1cccc(OC)c1OC (stereo not drawn),nt,1,nt,nt,nt,nt,nt
Cc1ccc(-c2cc(C(=O)Nc3cnn(C45CC6CC(CC(C6)C4)C5)c3)no2)cc1,5,3,-11,6,0,nt,nt
SMILES,Beta cell apopt,MPTP inh,CSC inhib,Mdm2-MdmX inh,Calb FLC,Mdm2-MdmX conf,Full FLuc ctr
CCc1cccc(CC)c1NC(=S)NCCc1c(C)[nH]c2ccc(C)cc12,42,0,18,71*,-17,51*,54*
COc1ccc([N+](=O)[O-])cc1NC(=O)C(C)OC(=O)CC1CCCC1 (stereo not drawn),-2,-1,nt,11,nt,nt,nt
COC(=O)C1=C(C)NC(C)=C(C(=O)OCC(C)C)C1c1ccccc1[N+](=O)[O-] (stereo not drawn),7,2,55,72*,nt,65*,23
Cc1cccc(NC(=O)/C(C#N)=C/c2cn(CC(=O)NCc3ccco3)c3ccccc23)c1C,-4,1,9,90*,-13,49*,65*
CC1(C(=O)Nc2cccc(C(F)(F)F)c2)CO1 (stereo not drawn),-10,nt,-8,-30,-1,nt,nt
O=C(O)c1ccccc1C(=O)Nc1cccc([N+](=O)[O-])c1,nt,0,-9,1,-2,nt,nt
Oc1ccc(C[C@@H]2CNCCN2CCCCC2CCCCC2)cc1,2,1,45,57*,-2,16,nt
COc1ccc(NC(=O)Nc2ccc([N+](=O)[O-])cc2)cn1,12,38,-7,-12,3,nt,nt
CCCCCc1nc2c(c(=O)c3ccccc3n2C)c(=O)n1Cc1ccc(OC)cc1,7,24,9,51*,13,18,nt
CCS(=O)(=O)N1CCC(NC(=O)C(Cc2ccc(OC)c(OC)c2)NC(C)=O)CC1 (stereo not drawn),1,0,2,8,7,nt,nt
CCOc1ccccc1CN1CCNC(=O)C1CC(=O)NCc1ccccn1 (stereo not drawn),0,0,-11,-2,10,nt,nt
COc1cccc(-c2csc(N3CCN(C(=S)Nc4ccccc4)CC3)n2)c1,-2,9,-6,3,-9,nt,nt
COc1ccc(OCC(O)Cn2c(=N)n(CCN3CCCCC3)c3ccccc32)cc1 (stereo not drawn),2,14,-9,53*,nt,41*,77*
Fc1ccc(F)c(NC(=S)NCCc2ccccc2)c1,25,6,-1,0,-25,nt,nt
CC(C)(C)n1nnnc1C(c1cccs1)N(Cc1ccccc1)Cc1cccnc1 (stereo not drawn),-2,-1,6,14,-9,nt,nt
COc1cccc(N2CCN(S(=O)(=O)c3ccc(-c4cnc(C5CC5)o4)cc3)CC2)c1,12,0,-4,79*,2,10,nt
CCCCn1c(NC(=S)Nc2ccccc2)nc2ccccc21,51,2,nt,58*,31,39,94*
CC(C)[C@H](NC(=O)c1ccccc1Cl)C(=O)OCC(=O)NCc1ccc2c(c1)OCO2,-3,1,-15,11,nt,nt,nt
CC1=C(C(=O)OCc2ccc3c(c2)OCO3)C(c2cccc([N+](=O)[O-])c2)NC(=O)N1 (stereo not drawn),-1,0,8,50,-15,70*,45*

# Compound activity: PubChem BioAssay, several laboratories
